Laboratory results taken from PubChem BioAssay (NCI).
This is part of a sample that, as a whole, favours compounds with a hit. Of some 83,000 tested, about 20% had one in any assay.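 Values shown are percent growth following 48 h exposure of cells in 96-well plates to a single concentration of compound; below 10 was considered active.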 Values without a mark were called inactive. Calls of active or inactive are those of the source.

test system: UACC-62 melanoma; assay: NCI-60 one-dose screen, 48 h (100 = growth as untreated, 0 = no growth, -100 = all killed); details: 10 µM unless noted
Method: Growth inhibition of the UACC-62 human tumor cell line is measured as a screen for anti-cancer activity. Cells are grown in 96 well plates and exposed to the test compound for 48 hours. Compounds are tested at a single concentration, which is 10^-5 M for most compounds. The reported endpoint is percent growth (GI% or GIPRCNT), where numbers from 0 - 100% represent growth inhibition, and numbers from -100% - 0 represent cell death. For example, a value of 40 represents 60% growth inhibition. A value of 0 means no net growth occurred over the course of the experiment. A value of -40 indicates 40% of cells at the beginning of the experiment died by the end of the experiment. A value of -100 means all cells are dead at the end of the experiment.
NCI-60 Human Tumor Cell Lines Screen was performed using the standard one-dose NCI protocol, which is described in more detail at https://dtp.cancer.gov/discovery_development/nci-60/default.htm.
Compounds with GIPRCNT values below 10 were considered active. Activity score was based on GIPRCNT using the following formula: […]
Score is 0 for GIPRCNT values of 100 or above, 50 for GIPRCNT values of 0, and 100 for GIPRCNT values of -100.

Row | Compound | growth
1 | Cc1ccc(/C=C(\C#N)n2nnc3cc(Cl)c(Cl)cc32)cc1 | 26.1%
2 | CN1CCN(c2ccc(Nc3ncc(Cl)c(NC[C@@H]4CCCO4)n3)cc2)CC1 | 38.5%
3 | CCN(CC)CCCC(C)NCc1ccccc1 (stereo not given) | 97.5%
4 | CCCCOc1ccc(NC(=O)n2nc(N=NN(C)C)c3ccc(Cl)cc32)cc1 | 86.4%
5 | Fc1ccc(Nc2nc(Nc3ccc(-c4nc5ccccc5[nH]4)cc3)c3cn[nH]c3n2)cc1 | 84.9%
6 | Cc1ccc(S(=O)(=O)Nc2sccc2-c2nc(-c3ccccc3)no2)cc1 | 79.1%
7 | CN(C)CCCCNc1ccc(NCCCCN(C)C)c2c1C(=O)c1c(O)ccc(O)c1C2=O | 104%
8 | CCN(CC)CC(=O)Nc1cccc(C(=O)OC(C)C)c1 | 102%
9 | CCn1c(Sc2nnc(NC(C)=O)s2)nc2c1c(=O)n(C)c(=O)n2C | 93.3%
10 | CCCCCCNC(=O)c1cc(NCc2cc(O)ccc2O)ccc1O | 56.3%
11 | Clc1ccc2c(NCCCN3CCN(c4nc(N5CCOCC5)nc5ccccc45)CC3)ccnc2c1 | -33.1% (active)
12 | CCOC(=O)N1CCc2c(sc3c2C(=O)N[C@H](c2ccc(OC)cc2)N3)C1 | 91.8%
13 | COc1ccc(/C(C)=C(\c2ccc(Cl)cc2)c2ccc(OCCN3CCCCC3)cc2)cc1F | -33% (active)
14 | C=CCO[C@H]1CO[C@H]2[C@@H]1OC[C@@H]2Oc1ccc(Nc2ccnc(Nc3ccc(O[C@H]4CO[C@H]5[C@@H]4OC[C@@H]5OCC=C)c(Cl)c3)n2)cc1Cl | -92.2% (active)
15 | COc1ccc(Cn2cnc3cc(C(=O)Nc4cccc5ccccc45)ccc32)c(OC)c1 | 14.8% [30 µM]
16 | O=C(NCCN1CCC(O)CC1)c1cc2c(o1)C(=O)c1ccccc1C2=O | -89.4% (active)
17 | CNC(=O)c1cc(Oc2ccc3nc(Nc4cc(Cl)cc(Cl)c4)ccc3c2)ccn1 | 44.7%
18 | CN1C[C@@H](c2ccc(Cl)cc2)[C@]2(NC(=S)N(c3ccccc3)C2=O)[C@@]12C(=O)NC1C=CC(Br)=C[C@H]12 (stereo not given in full) | 74.3%
19 | C=C1C(=O)O[C@H]2[C@H]1CC/C(COC(=O)/C=C\C(=O)NCc1ccc(Cn3c(=O)sn(CCCC)c3=O)cc1)=C\CC[C@@]1(C)O[C@@H]21 | -97.4% (active)
20 | CCCCCCCC/C=C/CCCCCCCC1=NCC[N+]1(CCO)CCO | 69.4%

Row | Compound | growth
21 | COc1ccc(/C=C2\C=C(c3ccccc3)N(CCc3ccccc3)C2=O)cc1OC | 54.5%
22 | CC(=O)Nc1ccc2c(c1)Cc1c(F)cccc1-2 | 98.9%
23 | Cc1ccccc1NC(=O)CN(C)C | 99.3%
24 | CC(C)(C)CC(C)(C)Nc1c(-c2ccc(-c3ccccc3)cc2)nc2cnccn12 | 75.9%
25 | Cc1cnc(Nc2ccc(N3CCN(C)CC3)cc2)nc1Nc1ccc(Cl)c(NS(=O)(=O)C(C)(C)C)c1 | 16.1%
26 | N#Cc1c(Oc2ccc([N+](=O)[O-])cc2)nc2sc3cc(Cl)ccc3n2c1=N | 79.3%
27 | N[C@@H]1CCC[C@H]1NCCCCN1C(=O)c2cccc3cccc(c23)C1=O | 95.7%
28 | N=C(N)c1ccc(-c2ccc(-c3ccc(Cl)cc3Cl)o2)cc1 | 72.1%
29 | N#Cc1cnn2c(-c3ccc(Cl)cc3)nc(NCCc3ccccc3)nc12 | 65.7%
30 | CCN(CCO)CC(=O)c1cc(Cl)cc(Cl)c1Cl | 98.3%
31 | C=C1C(=O)O[C@H]2[C@H]1CC/C(COC(=O)/C=C/C(=O)NCc1ccc(Cn3c(=O)sn(-c4ccccc4)c3=O)cc1)=C\CC[C@@]1(C)O[C@@H]21 | -80.8% (active)
32 | O=C(/C=C/C12c3ccccc3C(c3ccccc31)C1C(=O)N(c3ccccc3)C(=O)C12)c1ccccc1 (stereo not given) | 1.31% (active)
33 | O=[N+]([O-])c1ccc(-c2cc3c(Nc4ccc(OCc5cccc(Cl)c5)c(Cl)c4)ncnc3s2)cc1 | 78.3%
34 | C=C(C)[C@@H]1CC[C@]2(CO)CC[C@]3(C)[C@H](CC[C@@H]4[C@@]5(C)C=C(C#N)C(=O)C(C)(C)[C@@H]5CC[C@]43C)[C@@H]12 | -33% (active)
35 | C=C(C)[C@@H]1CC[C@]2(C(=O)NCC(=O)O)CC[C@]3(C)[C@H](CC[C@@H]4[C@@]5(C)Cc6c([nH]c7ccccc67)C(C)(C)[C@@H]5CC[C@]43C)[C@@H]12 | 79.7%
36 | CC(C)c1ccc(NC(=O)Cc2ccc(Nc3ncnc4cc(-c5cnn(CCN(C)C)c5)ccc34)cc2)cc1 | -89.1% [30 µM] (active)
37 | COc1cc(/C=C/c2nc(Nc3ccc(S(=O)(=O)Nc4cc(C)on4)cc3)c3ccccc3n2)ccc1O | 46.6%
38 | CCOC(=O)c1cnn2c(-c3ccc(Cl)cc3)nc(NCc3ccccc3)nc12 | 63.4%
39 | O=C(NCCOCCOCCOCCNC(=O)c1cc2c(o1)C(=O)c1ccccc1C2=O)NC12CC3CC(CC(C3)C1)C2 | -93.6% (active)
40 | COc1ccc2c(c1)/C(=C\c1sc(=S)[nH]c1O)C(C(=O)O)=N2 | 91.4%
